Source: PubChem BioAssay (NCI)
Several values for one entry are separate records, joined by “and”; a condition that tells them apart may be missing. Equal entries are not always repeated. The panel holds about 83,000 compounds, 20% with a hit somewhere; the sample as a whole holds those more often.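 Growth was measured after 48 h exposure to one concentration of compound in 96-well plates. Values under 10 count as active.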 Activity calls are given as the source filed them.

The molecules below were run on NCI/ADR-RES ovarian (assay: NCI-60 one-dose screen, 48 h (100 = growth as untreated, 0 = no growth, -100 = all killed)). Conditions: 10 µM unless noted.
Description: Growth inhibition of the NCI/ADR-RES human […] tumor cell line is measured as a screen for anti-cancer activity. Cells are grown in 96 well plates and exposed to the test compound for 48 hours. Compounds are tested at a single concentration, which is 10^-5 M for most compounds. The reported endpoint is percent growth (GI% or GIPRCNT), where numbers from 0 - 100% represent growth inhibition, and numbers from -100% - 0 represent cell death. For example, a value of 40 represents 60% growth inhibition. A value of 0 means no net growth occurred over the course of the experiment. A value of -40 indicates 40% of cells at the beginning of the experiment died by the end of the experiment. A value of -100 means all cells are dead at the end of the experiment.
NCI-60 Human Tumor Cell Lines Screen was performed using the standard one-dose NCI protocol, which is described in more detail at https://dtp.cancer.gov/discovery_development/nci-60/default.htm.
Compounds with GIPRCNT values below 10 were considered active. Activity score was based on GIPRCNT using the following formula: […]
Score is 0 for GIPRCNT values of 100 or above, 50 for GIPRCNT values of 0, and 100 for GIPRCNT values of -100.
`CC[C@H](C)[C@H](NC(=O)[C@H]1CCCCN1C)C(=O)N(C)[C@H](C[C@@H](OC(C)=O)c1nc(C(=O)NC23C4C5C2C2C3C4C52C(=O)OC)cs1)C(C)C` (stereo not given in full) was tested, and the growth was 10.9% (inactive). `COCC1OC2OC3C(COC)OC(OC4C(COC)OC(OC5C(COC)OC(OC6C(COC)OC(OC7C(COC)OC(OC8C(COC)OC(OC1C(O)C2O)C(O)C8O)C(O)C7O)C(O)C6O)C(O)C5O)C(O)C4O)C(O)C3O` (stereo not given) (tested in a mixture with another compound) was tested, and the growth was 127% (inactive). `N[C@@H](CCC(=O)CCl)C(=O)O` was tested, and the growth was 104% [20 µM] (inactive). In the case of `OCCN=Cc1c[nH]c2ccccc12`, the growth is reported as 100% (inactive). In the case of `CC[C@H](C)[C@H](NC(=O)C12CC(NC)(C1)C2)C(=O)N(C)[C@H](C[C@@H](OC(C)=O)c1nc(C(=O)N[C@@H](Cc2ccccc2)C[C@H](C)C(=O)OC)cs1)C(C)C`, the growth is reported as 68.9% (inactive). In the case of `C(=NC1CCCCC1)=NC1CCCCC1`, the growth is reported as 111% (inactive) and 75.5% (inactive). In the case of `CCCCOCCOP(=O)(OCCOCCCC)OCCOCCCC`, the growth is reported as 99.7% (inactive). With `CC1OC(=O)C(C(C)C)NC(=O)C(C(C)C)OC(=O)C(C(C)C)NC(=O)C(C)OC(=O)C(C(C)C)NC(=O)C(C(C)C)OC(=O)C(C(C)C)NC(=O)C(C)OC(=O)C(C(C)C)NC(=O)C(C(C)C)OC(=O)C(C(C)C)NC1=O` (stereo not given) the growth was 0.571% (active). In the case of `COC[C@H]1OC(=O)c2coc3c2[C@@]1(C)C1=C(C3=O)[C@@H]2CCC(=O)[C@@]2(C)C[C@H]1OC(C)=O`, the growth is reported as 52.5% (inactive). For `CC/C(=C(\c1ccc(OCCN2CCOCC2)cc1)c1ccc(OC(=O)Cc2ccccc2)cc1)c1ccc(Cl)cc1`, the growth was 105% (inactive). For `Clc1ccc(COC(Cn2ccnc2)c2ccc(Cl)cc2Cl)c(Cl)c1` (stereo not given), the growth was 21.7% (inactive) and -21.9% (active). `C[C@]12CC[C@H]3[C@@H](C[C@@H]4SC(Nc5cccc(F)c5)=N[C@@]45CC(=O)CC[C@]35C)[C@@H]1CCC2=O` was tested, and the growth was 55.4% (inactive). With `CC(C)COC(=O)Cc1ccccc1` the growth was 110% (inactive). `C=CC1CN2CCC1CC2C(O)c1ccnc2ccccc12` (stereo not given) was tested, and the growth was -15.5% (active). With `CC(=O)Cc1ccc2c(c1)OCO2` the growth was 103% (inactive). With `[N-]=[N+]=CC(=O)CCC(=O)C=[N+]=[N-]` the growth was 103% (inactive). With `COc1ccc(CN)cc1OC` the growth was 106% (inactive) and 103% (inactive). For `C[N+]1(CC#CC[N+]2(C)CCCC2)CCCC1`, the growth was 102% (inactive). For `CC(=O)C(N)Cc1ccccc1` (stereo not given), the growth was 99.4% (inactive). In the case of `CCC(Br)(CC)C(=O)NC(N)=O`, the growth is reported as 116% (inactive). `CCC1CCC(=O)O1` (stereo not given) was tested, and the growth was 112% (inactive) and 124% (inactive). In the case of `O=C(O)c1cc([N+](=O)[O-])cc([N+](=O)[O-])c1`, the growth is reported as 106% (inactive). For `C[C@@H]1C/C=C\C(=O)O[C@H](/C=C/C#C/C=C/C(C)(C)[C@@H](O)c2cccc(O)c2Br)[C@@H](C)/C=C/[C@H](C)C[C@H](OC(N)=O)C1`, the growth was 33.5% (inactive). In the case of `Cc1cc(N(CCCl)CCCl)ccc1C=Nc1ccc(-c2csc(-c3ccccc3)n2)cc1`, the growth is reported as 82.4% (inactive). In the case of `CC(Oc1ccc(-c2ccccc2)cc1)C(=O)O` (stereo not given), the growth is reported as 104% (inactive). With `CC1=C2[C@H]3OC(=O)[C@@H](C)[C@@H]3CC[C@@]2(C)C=CC1=O` the growth was 13.8% (inactive). In the case of `Cc1cc(C(C)(C)C)ccc1O`, the growth is reported as 98.3% (inactive). `Cc1c2ccncc2c(C)c2c1[nH]c1ccccc12` was tested, and the growth was -46.9% (active). In the case of `O=c1[nH]c(=O)n(Cl)c(=O)n1Cl`, the growth is reported as 115% (inactive) and 96.8% (inactive). `CN1CCN(c2ccc(Cl)cc2)CC1` was tested, and the growth was 70.1% (inactive). With `Cc1cc[c-]cc1.Fc1c[c-]c(-c2ccccn2)c(F)c1.[Pt+2].c1ccc([PH+](c2ccccc2)c2ccccn2)cc1` the growth was 88.2% (inactive). With `Nc1ccc(P(=O)(O)O)cc1` the growth was 93.1% (inactive) and 102% (inactive). With `C#Cc1cccc(Nc2nc(Cl)nc3cc(NC(=O)CF)ccc23)c1` the growth was 53.9% (inactive). With `COc1ccn(C)c(=O)c1C#N` the growth was 102% (inactive). With `O=C(O)CNCP(=O)(O)O` the growth was 110% (inactive). For `COc1cc2c(cc1OC)-c1c3c(cc4c1[C@@H](C2)N(C)CC4)OCO3`, the growth was 43.5% (inactive). `C[C@]12CC[C@H]3[C@@H](CC=C4c5nc(-c6ccc(Br)cc6)sc5CC[C@@]43C)[C@@H]1CC[C@@H]2O` was tested, and the growth was 99.5% (inactive). `O=NN(c1ccccc1)c1ccccc1` was tested, and the growth was 100% (inactive). `COc1c(O)cc2c(c1OC)-c1ccc(SC)c(=O)cc1C(NC(C)=O)CC2` (stereo not given) was tested, and the growth was -1.28% (active). In the case of `CNC(=O)CCl`, the growth is reported as 103% (inactive).
